Each structure is given as a SMILES string.

Common to all, as to format: functional
Assay [1] deals with Solute carrier family 2, facilitated glucose transporter member 1 (Homo sapiens) (UniProt P11166). As to the kind of experiment: ST_JUDE_LEISH: Cytotoxicity at 2uM final concentration against transgenic Leishmania Mexicana promastigotes LmGLUT1 that are glucose transport deficient and complemented with the human glucose transporter GLUT1. Activity is measured by DNA content using SYBR green in vitro.

Assay [2] concerns the target Hexose transporter 1 (Plasmodium falciparum) (UniProt O97467). As to the kind of experiment: ST_JUDE_LEISH: Cytotoxicity at 2uM final concentration against transgenic Leishmania Mexicana promastigotes LmPfHT that are glucose transport deficient and complemented with the Plasmodium falciparum hexose transporter. Activity is measured by DNA content using SYBR green in vitro.

Assay [3] has as its target Glucose transporter (Leishmania mexicana) (UniProt O61059). Kind of assay: ST_JUDE_LEISH: Cytotoxicity at 2uM final concentration against transgenic Leishmania Mexicana promastigotes LmGT2 that are glucose transport deficient and complemented with the L. Mexicana glucose transporter 2. Activity is measured by DNA content using SYBR green in vitro.

Chain of Solute carrier family 2, facilitated glucose transporter member 1 (Homo sapiens) (P11166 whole entry): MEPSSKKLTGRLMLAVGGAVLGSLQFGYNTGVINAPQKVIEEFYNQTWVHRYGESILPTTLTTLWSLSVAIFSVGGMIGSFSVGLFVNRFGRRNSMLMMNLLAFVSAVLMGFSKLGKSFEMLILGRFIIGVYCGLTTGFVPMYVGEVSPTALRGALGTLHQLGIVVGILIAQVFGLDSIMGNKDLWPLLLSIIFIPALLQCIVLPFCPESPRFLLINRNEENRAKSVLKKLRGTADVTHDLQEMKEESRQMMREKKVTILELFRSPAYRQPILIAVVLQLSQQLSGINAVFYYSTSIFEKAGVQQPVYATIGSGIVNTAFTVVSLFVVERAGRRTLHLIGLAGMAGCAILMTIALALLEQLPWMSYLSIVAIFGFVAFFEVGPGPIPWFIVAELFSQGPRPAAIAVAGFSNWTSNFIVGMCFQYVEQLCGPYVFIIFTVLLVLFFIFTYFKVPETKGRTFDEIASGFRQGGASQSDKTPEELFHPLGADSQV

Consider `O=C(NC1CCN(Cc2ccccc2)CC1)c1ccc(-c2nc3cc(Cl)c(Cl)cc3[nH]2)s1`, for which the inhibition (as a rule, the drop in the measured response relative to a control, in per cent) in assay [1] was determined as 0.03%; in assay [2] it was 1.08%; in assay [3], 1.39%.

Consider `COc1cccc(CN2CCCC(CCC(=O)Nc3ccc(C(F)(F)F)cc3)C2)c1O` (stereo not given), for which the values for the inhibition in assay [1], in assay [2] and in assay [3] were 1.04%, 2.12% and 1.85%, respectively.

On to `CCSc1nnc(C2CCCN(CC(=O)Nc3cc(C(F)(F)F)ccc3Cl)C2)n1CC` (stereo not given), for which the inhibition in assay [1] amounted to 8.8%; in assay [2], 8.79%; in assay [3], 8.67%.

Take `CC(C)[C@@H](NC(=O)NC1CCC(CCN2C3CCC2CC(OC(=O)C(CO)c2ccccc2)C3)CC1)C(O)(c1ccccc1)c1ccccc1` (stereo not given in full): the values for the inhibition in assay [1], in assay [2] and in assay [3] were 8.23%, 8.36% and 4.86%, respectively.

Regarding `CC1CCN(CC[C@H]2CCCN2S(=O)(=O)c2cccc(NC(=O)Nc3ccc(C(F)(F)F)cc3)c2)CC1`, the results for the inhibition in assay [1], in assay [2] and in assay [3] were 0.63%, 1.64% and -0.02%, respectively.

Regarding `CCn1cc(CN2CCCC(C(=O)Nc3ccc(-c4nc5ccccc5[nH]4)cc3)C2)cn1` (stereo not given), the inhibition turned out to be 3.25% in assay [1], 3.52% in assay [2] and 2.06% in assay [3].

On to `CC(C)c1ccc(NC(=O)c2ccc(C(=O)NCC3CCN(CC4CCCCC4)CC3)cc2)cc1`, for which the inhibition in assay [1] stood at 3.12%; in assay [2] it was 1.53%; in assay [3], 1.95%.

As for `COc1ccc2cc(C(c3nnnn3CC3CCCO3)N3CCc4ccccc43)c(=O)[nH]c2c1` (stereo not given), the results for the inhibition in assay [1], in assay [2] and in assay [3] were 2.55%, 3.26% and 2.23%, respectively.

Take `CN1CCN(c2ccc(Nc3nccc(-c4c(-c5cccc(NC(=O)c6c(F)cccc6F)c5)nn5ccccc45)n3)cc2)CC1`: the inhibition is 21.9% in assay [1], 17.8% in assay [2] and 4.51% in assay [3].

Regarding `Cc1cc([N+](=O)[O-])ccc1N1CCN(CCCCNC(=O)c2ccc(NC(=O)c3ccc(Cl)cc3)cc2)CC1`, the results for the inhibition in assay [1], in assay [2] and in assay [3] were 4.75%, 4.19% and 4.35%, respectively.

Turning to `Cc1ccc2cc(NC(=O)CCCCCCCON3C(N)=NC(N)=NC34CCCCC4)ccc2n1`, the inhibition is -1.59% in assay [1], 0.8% in assay [2] and 0.83% in assay [3].

As to `Cc1cc(N[C@@H](C)C(=O)Nc2ccccc2)nc(NCCc2ccc(F)cc2)n1`, the results for the inhibition in assay [1], in assay [2] and in assay [3] were 2.77%, 4.77% and 1.18%, respectively.

For `Clc1ccc2c(NN=Cc3cccnc3)ccnc2c1`, the inhibition in assay [1] is 6.14%; in assay [2] it was 0.59%; in assay [3] it was 5.48%.

As for `Cc1cc(Cl)c(S(=O)(=O)N(C)c2ccccc2)cc1OCC(=O)NC1CCCCC1`, the inhibition in assay [1] was determined as 1.65%; in assay [2], 1.38%; in assay [3] it was 2.02%.

`C=CCC1OC(=O)c2cc(OC)cc(OC)c21` (stereo not given): the results for the inhibition in assay [1], in assay [2] and in assay [3] were 89.1%, 84.4% and 86.9%, respectively.

As for `CC(=O)c1ccc(-c2ccccc2)s1`, the inhibition in assay [1] was determined as 2.16%; in assay [2] it was 3.72%; in assay [3], 1.61%.

Take `c1csc(-c2nc(N3CCCCC3)ncc2-c2ccsc2)n1`: the inhibition in assay [1] turned out to be 4.57%; in assay [2] it was 4.73%; in assay [3], 2.33%.

On to `COc1ccc(-n2nc(C)c3c2NC(=O)CC3c2ccccc2OCc2ccc(F)cc2)cc1` (stereo not given), for which the inhibition in assay [1] is 4.97%; in assay [2] it was 4.4%; in assay [3] it was 5.62%.

For `CC(C)CCN(Cc1cncn1Cc1cccc(C(F)(F)F)c1)C(=O)c1cncc(-c2ccccc2)c1`, the inhibition is 3.6% in assay [1], 4.72% in assay [2] and 1.28% in assay [3].

On to `Cc1cc(-c2nc3cncc(-c4cccc(CN5CCCC5Cc5cccnc5)c4)c3n2C)nn1C` (stereo not given), for which the inhibition is -1.04% in assay [1], -2.01% in assay [2] and -0.34% in assay [3].

As for `CC(C)CNCc1cccc(-c2cccc(CN(CCCN3CCN(C)CC3)C(=O)NC3CCCCC3)c2)c1`, the inhibition is 0.8% in assay [1], 0.99% in assay [2] and -0.56% in assay [3].

Take `CN(C)CCN(C)Cc1ccc(-c2ccc3c(Nc4ccc(Oc5ccccc5)cc4)ccnc3c2)o1`: the inhibition in assay [1] is 0.78%; in assay [2], 2.26%; in assay [3], 2.63%.

`CN(C)CCOc1cc(NC(=O)Nc2ccc(-c3ccncc3)c3ccccc23)ccc1I`: the inhibition in assay [1] is 6.39%; in assay [2], 8.78%; in assay [3] it was 1.62%.

Consider `CCC[C@@H]([C@@H](CC1CCCCC1)C(=O)N[C@H](C(=O)Nc1nccs1)[C@H](C)O)N(O)C=O`, for which the inhibition in assay [1] turned out to be 1.07%; in assay [2] it was 1.35%; in assay [3], 2.03%.

Regarding `CCC(C)NS(=O)(=O)c1ccc2nc(Nc3ccc(C)cc3)n(C3CCCCC3)c2c1` (stereo not given), the inhibition in assay [1] came out at 5.26%; in assay [2] it was 4.02%; in assay [3] it was 3.35%.

Regarding `FC(F)(F)c1ccc2[nH]c(-c3ccc(-c4ccc(CNCc5cnn(-c6ccccc6)n5)cc4)cc3)nc2c1`, the inhibition is 2.68% in assay [1], 0.52% in assay [2] and 0.17% in assay [3].

As to `CNc1ccc(CNCc2cccc(-c3ccc(-c4nc5ccccc5[nH]4)s3)c2)cc1`, the inhibition in assay [1] came to 1.37%; in assay [2], 1.02%; in assay [3], 0.87%.

With `CN1Cc2cc(NC(=O)/C=C/c3ccccc3Cl)ccc2C(C)(C)C1`, the inhibition in assay [1] amounted to 10.7%; in assay [2], 8.21%; in assay [3], 6.98%.

`COc1ccc(-c2nonc2NC(=O)c2ccc(C(C)(C)C)cc2)cc1OC`: the inhibition in assay [1] was -0.32%; in assay [2] it was 0.21%; in assay [3] it was -0.16%.

With `Clc1cccc(C=NNc2ccnc3cc(Cl)ccc23)c1`, the inhibition in assay [1] was -1.51%; in assay [2] it was -2.17%; in assay [3], -3.26%.

For the molecule `O=C(NCCCCN1CCC(c2ccc3c(c2OCc2ccncc2)CCCC3)CC1)c1ccc(-c2ccc(C(F)(F)F)cc2)cc1`, the inhibition in assay [1] amounted to 1.51%; in assay [2], 1.48%; in assay [3] it was 0.42%.

For `O=C1CCCN1CCCNCc1ccc(-c2ccc(-c3nc4cc(C(F)(F)F)ccc4[nH]3)s2)cc1`, the values for the inhibition in assay [1], in assay [2] and in assay [3] were 4.04%, 1.98% and 3.27%, respectively.

For `Cc1nccn1CCNC(=O)CN1CCC2(CCC1=O)CC(=O)c1ccccc1O2` (stereo not given), the inhibition in assay [1] amounted to 8.32%; in assay [2] it was 7.32%; in assay [3], 7.28%.

Take `COc1ccc(Br)cc1/C=C/C(=O)Nc1ccc(C2CCCN(C)C2)cc1` (stereo not given): the inhibition in assay [1] was determined as 3.89%; in assay [2] it was 2.73%; in assay [3] it was 5.71%.

Regarding `CCc1ccc(NC(=O)N(CCCN2CCN(C)CC2)Cc2csc(-c3ccc(CNCc4ccccc4)cc3)n2)cc1`, the values for the inhibition in assay [1], in assay [2] and in assay [3] were -1.59%, -0.93% and 3.09%, respectively.

The record behind these values is ChEMBL document CHEMBL3433997, “St. Jude Leishmania screening dataset” (2016).
